A selection: hits, their analogues and other compounds. The true share with any hit is near 1.6%.
KCNQ2 pot – potentiators of rat KCNQ2 potassium channel | CHO-K1 KCNQ2, FluxOR thallium flux fluorescence; hits give high values | actives 0.54% (n = 310,000) | AID 2239 | O88943 | B-score at 10 µM;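 active means fluorescence ratio B-score at least 3 SD of library B-scores, with initial fluorescence B-score within 3 of them, cut at about 5.3 in these data; same plate scores as AID 2156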;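 further: B-score of peak minus minimum over baseline fluorescence ratio after K+ and Tl+ stimulus; positive B-score means potentiation of KCNQ2 with more thallium influx and brighter signal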
Target sequence (O88943 whole entry, looked up): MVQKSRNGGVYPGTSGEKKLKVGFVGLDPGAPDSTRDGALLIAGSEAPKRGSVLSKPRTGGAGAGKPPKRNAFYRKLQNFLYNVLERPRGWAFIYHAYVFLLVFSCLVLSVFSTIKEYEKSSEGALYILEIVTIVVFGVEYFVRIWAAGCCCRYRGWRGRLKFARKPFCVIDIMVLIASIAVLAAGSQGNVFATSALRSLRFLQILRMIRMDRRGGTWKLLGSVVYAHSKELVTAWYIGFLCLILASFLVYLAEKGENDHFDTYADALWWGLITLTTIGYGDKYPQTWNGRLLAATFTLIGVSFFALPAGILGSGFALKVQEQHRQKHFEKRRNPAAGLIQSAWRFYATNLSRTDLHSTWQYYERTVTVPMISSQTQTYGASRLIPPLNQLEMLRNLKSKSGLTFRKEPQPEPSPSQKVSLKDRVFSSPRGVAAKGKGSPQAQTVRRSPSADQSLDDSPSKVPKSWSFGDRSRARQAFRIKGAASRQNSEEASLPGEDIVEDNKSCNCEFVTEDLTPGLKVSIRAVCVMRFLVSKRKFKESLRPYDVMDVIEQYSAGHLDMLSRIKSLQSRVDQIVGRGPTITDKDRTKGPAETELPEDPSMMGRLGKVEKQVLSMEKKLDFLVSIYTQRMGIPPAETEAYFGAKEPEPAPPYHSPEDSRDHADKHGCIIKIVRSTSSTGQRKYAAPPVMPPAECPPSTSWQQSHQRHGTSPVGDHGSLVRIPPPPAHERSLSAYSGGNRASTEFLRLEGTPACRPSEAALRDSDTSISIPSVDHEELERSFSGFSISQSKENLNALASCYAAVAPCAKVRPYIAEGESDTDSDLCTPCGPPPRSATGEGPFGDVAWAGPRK
KCNQ2 inh – inhibitors of rat KCNQ2 potassium channel; O88943; AID 2156; actives 1.1% (n = 310,000); CHO-K1 KCNQ2, FluxOR thallium flux, 20 min; hits give low values; B-score at 10 µM;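 active means fluorescence ratio B-score at most minus 3 library SDs, with starting brightness B-score within 2 library SDs, cut at about -5.5 in these data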
* hit, by the source's call; i = inactive; x = no result given.

SMILES | KCNQ2 pot | KCNQ2 inh
COc1cc(C(=O)NCc2nnc(SCC(=O)NCc3ccco3)o2)cc(OC)c1OC | 0.56 | i
COc1ccc(-n2c(SCC(N)=O)nc3sc4c(c3c2=O)CCC4)cc1 | 0.01 | i
O=C(O)c1c2c(nc3ccccc13)/C(=C/c1ccccc1[N+](=O)[O-])CCC2 | x | i
O=C1c2ccccc2C(=O)C12OC(c1ccccc1)C1(C(=O)c3ccccc3C1=O)C2c1cccc([N+](=O)[O-])c1 (stereo unspecified) | x | i
Oc1c(Br)cc(Br)cc1C=Nc1ccc2c(c1)OCCO2 | 2.9 | i
O=C(CSc1nc2ccccc2c(=O)n1Cc1ccco1)NCc1ccco1 | 1.1 | i
Cn1ccsc1=NC(=O)c1cccc(OC(F)F)c1 | x | i
O=C(CSc1nnc(SCc2ccc(Cl)cc2)s1)N/N=C/c1c(Cl)cccc1Cl | 5.4* | i
CCN(CC)S(=O)(=O)c1cc(OC)ccc1N=Nc1ccc(O)c2ncccc12 | 2 | i
C=CCNC(=O)/C(C#N)=C/c1ccc(C(=O)O)cc1 | 0.4 | i
COc1ccc(OC)c(CCNC(=O)CCc2nnc3ccc(N4CCOCC4)nn23)c1 | 0.31 | i
CCCC1(C)NC(=O)c2ccccc2O1 (stereo unspecified) | 0.24 | i
COc1ccc(-c2csc3nc(-c4ccccc4OC)oc(=O)c23)cc1 | 0.06 | i
Cc1cc(C(=O)Nn2cnc3ccccc3c2=O)ccc1[N+](=O)[O-] | 1.1 | i
Cc1cccc(OCC(=O)Nc2ccccc2N2CCCCC2)c1 | x | i
COc1cc(C(=O)OCC(C)=O)cc(NC(=O)c2ccco2)c1OC | x | i
Cc1ccc(O)c(Nc2c3ccccc3nc3ccccc23)c1 | -5.6 | -5.6*
O=C(Nc1ccc(C(O)(C(F)(F)F)C(F)(F)F)cc1)c1ccc(Cl)c([N+](=O)[O-])c1 | -7 | -7*
COc1ccc(NC(=O)NCc2cccnc2)c(OC)c1 | x | i
Cc1cccc(N2C(=O)c3ccc(C(=O)Nc4ccccn4)cc3C2=O)c1 | 0.05 | i
CC(C)CN(Cc1cc(=O)oc2cc(-c3ccccc3)c(O)cc12)CC(C)C | -7.5 | -7.5*
O=C(c1ccc(F)cc1F)N1CCCc2ccccc21 | x | i
Cc1cc(C(=O)NNC(=O)c2ccc(C(F)(F)F)cc2)no1 | 1.8 | i
COc1cc(C)c(NC(=S)Nc2cccc(Cl)c2C)cc1OC | 1.4 | i
CC(C)=CC(=O)NCc1c(Cl)cccc1-n1cccc1 | x | i
SMILES | KCNQ2 pot | KCNQ2 inh
COc1ccc(N(CC(=O)N2CCC(Cc3ccccc3)CC2)S(C)(=O)=O)cc1 | x | i
Cc1ccc(C(=O)N(CCc2ccccc2)Cc2ccccc2)cc1S(=O)(=O)N1CCCCC1 | -8.1 | -8.1*
COc1ccc2sc(NC(=O)c3ccco3)nc2c1 | 0.45 | i
O=C(Cc1c(F)cccc1Cl)N(Cc1ccccc1)c1ccccn1 | 0.31 | i
CC(=O)Nc1ccc(C(=O)OCC(=O)NCc2ccc(Cl)cc2)cc1 | x | i
O=C(c1cccs1)c1no[n+]([O-])c1C(=O)c1cccs1 | -14 | -14*
COc1ccc(-c2n[nH]c(C)c2-c2cnn(-c3ccccc3)c2)c(O)c1C | x | i
Cc1cc(C)c2[nH]c(O)c(N=NC(=S)NCC3CCCO3)c2c1 (stereo unspecified) | 1.2 | i
COc1ccc(Cl)cc1/C=N/NC(=O)c1c(-c2ccccc2)noc1C | -6.2 | -6.2*
CSc1ccccc1NC(=O)COc1ccccc1Cl | x | i
Cn1c2ccccc2c(=O)c2c(=O)n(Cc3ccco3)c(-c3ccc(C(C)(C)C)cc3)nc21 | x | i
COc1ccc(C(=S)N2CCN(c3ccccc3C)CC2)cc1 | x | i
CCCCSc1nc(NCc2ccco2)c2c3c(sc2n1)COC(C)(C)C3 | x | i
CC1CCN(c2nnc(-c3ccccc3)c3ccccc23)CC1 | -5.8 | -5.8*
CC(C)CC(O)(c1ccccc1)C(CN1CCOCC1)c1ccccc1 (stereo unspecified) | x | i
CCc1ccc(NC(=O)C(=O)NNC(=O)COc2cccc(OC)c2)cc1 | 6* | i
C=CCn1c(=S)[nH]c2cc(C(=O)Nc3ccc(F)cc3)ccc2c1=O | x | i
O=C(CSc1nnc2ccccn12)Nc1ccccc1C(=O)O | 0.39 | i
CCc1cccc(NC2c3ccccc3C(=O)N2c2ccc(C)cn2)c1 (stereo unspecified) | -7.5 | -7.5*
CC1CCC(C(C)C)C(OC(=O)Cn2c(-c3ccc(Br)cc3)[n+](C)c3ccccc32)C1 (stereo unspecified) | -5.6 | -5.6*
Cc1ccc(S(=O)(=O)NCc2ccccc2C)cc1 | x | i
Cc1ccc(-c2noc(CCCOc3ccc(Cl)cc3Cl)n2)cc1 | -7.3 | -7.3*
COc1ccc(CNc2nc3ccccc3n2CCN2CCCCC2)cc1 | x | i
COc1cccc(CNc2ccc(S(N)(=O)=O)cc2)c1OCc1ccccc1F | 9.3* | i
c1ccc(-c2onc(-c3ccco3)c2-c2ccc3c(c2)OCO3)cc1 | -5.9 | -5.9*
SMILES | KCNQ2 pot | KCNQ2 inh
COc1ccc(OC)c(NS(=O)(=O)c2cc3c4c(c2)CCN4C(=O)CC3)c1 | 0.02 | i
COc1ccc(/C(N)=N/OC(=O)Cc2cccs2)cc1 | -7 | -7*
NNc1nc2c(F)cccc2s1 | x | i
O=c1[nH]c(C(F)(F)F)nc2ccccc12 | 0.68 | i
CCn1cc(CCC(=O)NCCc2ccccc2)c2ccccc21 | x | i
CCOC(=O)CN1C(=O)NC(C)(c2ccc(OC(F)F)cc2)C1=O (stereo unspecified) | x | i
CCSc1nc2ccccc2c(=O)n1CCc1ccc(OC)c(OC)c1 | x | i
O=C(NCc1ccccc1Cl)c1ccccc1CCc1ccccc1 | -5.6 | -5.6*
COc1ccc(NC(=S)N2CCC(C(O)(c3ccccc3)c3ccccc3)CC2)cc1 | 6.7* | i
Cc1ccc(-c2cc(-c3ccc(Cl)cc3)c(C#N)c(N)n2)o1 | -6.8 | -6.8*
COC(=O)c1ccccc1NC(=O)c1cnn2cccnc12 | 0.47 | i
COc1cc(/C=C(/C(=O)c2cccs2)c2nc3ccccc3[nH]2)cc(OC)c1O | -6.1 | -6.1*
Cc1ccc(OCC(=O)NC2CCSc3ccccc32)cc1 (stereo unspecified) | -5.9 | -5.9*
COC1=C(Nc2ccccc2OC)C(=O)c2ccccc2C1=O | x | i
CCCn1c(=O)c(C(=O)NCc2ccc3c(c2)OCO3)c(O)c2ccccc21 | -5.9 | -5.9*
CC12CCC(=O)N1C(C(=O)Nc1ccc(Cl)c(S(=O)(=O)N3CCCCC3)c1)CS2 (stereo unspecified) | -6.1 | -6.1*
O=S(=O)(c1ccc(OC(F)(F)F)cc1)N1CCCC(c2ccccc2)C1 (stereo unspecified) | -5.7 | -5.7*
O=C1c2ccccc2C(Nc2ccc(Cl)cn2)N1Cc1ccccc1 (stereo unspecified) | -6.5 | -6.5*
O=C(CSc1nnc(-c2ccc(Cl)cc2)n1Cc1ccco1)Nc1ccc2c(c1)OCCO2 | 0.48 | i

Screening data as filed in PubChem BioAssay.
